Measurements: PubChem BioAssay
Inconclusive results are not listed. The source made the active and inactive calls.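 The calls were made as follows, unless noted: active = response below a set limit, under 55% cells CD8-positive and vesicle-bound, and CD8 cells' 90th-percentile brightness under 279; inactive = the rest.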

Columns and labels:
[1] = yeast TOR pathway RPL19A-GFP modulators, primary screen, cell-based, S. cerevisiae, multiplex flow cytometry (AID 1862; in the data active = percent of DMSO control GFP below about 86%;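 also: lower values mimic rapamycin by blocking the RPL19A rise seen in DMSO cells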); conditions: S. cerevisiae RPL19A-GFP strain, flow cytometry fluorescence, 3 h; at 10 µM; stronger effect = lower value
[2] = modulators of MEP2-GFP levels in yeast, primary screen, S. cerevisiae, multiplex flow cytometry (AID 1867;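 active = GFP response, as percent of the DMSO control, above the screen-wide mean plus 3 SD, about 139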;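 also: median GFP channel fluorescence of barcode-gated MEP2-GFP cells measured by flow cytometry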); conditions: S. cerevisiae MEP2-GFP strain, 3 h, at 10 µM, stronger effect = higher value, 100% means same as DMSO wells
[3] = modulators of CIT2-GFP expression in yeast, primary screen, S. cerevisiae, GFP fusion, multiplex flow cytometry (AID 1870;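 active = percent response above a set limit, the screen-wide mean plus 3 SD, cut at about 130% in these data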;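 also: barcoded CIT2-GFP strain pooled with four other GFP strains with rapamycin as positive control; median GFP fluorescence per well over plate mean of DMSO wells so 100% = DMSO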); conditions: 3 h, at 10 µM, stronger effect = higher value
[4] = modulators of LAP4-GFP expression in yeast, primary screen, S. cerevisiae, multiplex flow cytometry (AID 1873;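 active = GFP signal, as percent of the solvent control, above the screen mean plus 3 SD, about 149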); conditions: 3 h, at 10 µM, stronger effect = higher value
[5] = modulators of AGP1-GFP expression in yeast TOR pathway, primary screen, cell-based, multiplex flow cytometry, S. cerevisiae (AID 1887;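 active = GFP signal above the screen-wide mean plus 3 SD, that is over about 124.5% of the solvent control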;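 also: AGP1-GFP fusion strain of S. cerevisiae within a five-strain barcoded multiplex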); conditions: 3 h, at 10 µM, stronger effect = higher value
[6] = inhibitors of CD8+ T cell-vesicle binding, pilot screen, LFA-1/ICAM-1 modulator project, MLPCN validation set, flow cytometry (AID 2523); conditions: 2C mouse CD8+ T cells, at 7 µM, stronger effect = lower value; double positive events: measured here: CD8+/vesicle+ event percentage;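 as to vesicle binding response: mean PE anti-B7-1 fluorescence of CD8+ cells relative to row control; 100% = QL9-loaded vesicles with DMSO vehicle in the same plate row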
[7] = biological target: Integrin beta-1 (Homo sapiens) + Integrin alpha-4 (Homo sapiens) (UniProt P13612+P05556); assay: inhibition of HUTS-21 binding to VLA-4, pilot screen, VLA-4 allosteric modulator project, U937 cells, HUTS-21 mAb, flow cytometry, validation set (AID 2674;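 active = inhibition above 50%, about 3 SD of the validation set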;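 also: antibody binding induced by the VLA-4 ligand LDV present at three times its Kd; 0% = LDV ligand with antibody and no compound and 100% = antibody without LDV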); conditions: HUTS-21 LIBS mAb binding, at 6.7 µM, stronger effect = higher value, binding induced by LDV ligand
[8] = superoxide lowering in aged yeast cells, pilot screen, validation compound set (AID 2706;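 active = superoxide response below 65% of plate, a cut near 3 SD across the whole screen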;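 also: yeast exposed to compound for one week at 30 degrees C before staining; 100% = mean of all compound wells on the same plate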); conditions: S. cerevisiae aging, superoxide DHE fluorescence; at 10 µM, stronger effect = lower value
[9] = biological target: Beta-adrenergic receptor kinase 1 (Homo sapiens) (UniProt P25098); assay: GRK2 binders displacing RNA aptamer, biochemical, validation, human GRK2, bead flow cytometry (AID 488806;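 active = aptamer binding inhibition above 30%, about 3 SD of noise from non-fluorescent compounds; inactive = inhibition at or below 30%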); conditions: bead-bound GRK2, FAM-aptamer displacement, at 10 µM, stronger effect = higher value
[10] = biological target: AP-2 complex subunit beta (Homo sapiens) (UniProt P63010); assay: inhibitors of arrestin peptide binding to AP2, pilot screen, biochemical, validation set, GST-AP2 beads, flow cytometry (AID 504541;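 active = inhibition above 54%, about 3 SD of non-fluorescent compounds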;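 also: AP2 carries R879A mutation and is captured from E. coli lysate; bead-bound FITC arrestin peptide fluorescence measuring arrestin peptide binding to AP2; 0% = DMSO wells and 100% = excess unlabeled arrestin peptide control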); conditions: FITC arrestin peptide, at 10 µM, stronger effect = higher value, AP2 beta2 appendage fragment, R879A mutant
[11] = yeast V-ATPase proton transport modulators, S. cerevisiae, pHLuorin, HTS validation (AID 504600; in the data active = response above about 15%;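 also: plate controls were DMSO for no effect and reference compound for full effect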); conditions: S. cerevisiae pHLuorin cytosolic pH, at 10 µM, stronger effect = higher value
[12] = tested on: anti-desmoglein-3 scFv antibody binding to human DSG3; assay: inhibitors of anti-DSG3 scFv binding to DSG3, pilot screen, biochemical, validation compound set, bead-based, flow cytometry (AID 588368;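 active = binding below the plate cutoff, the plate median minus 3 SD, with a reading above zero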;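 also: signal is the median channel fluorescence of bead-bound GFP antibody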); conditions: Protein G beads, DSG3-Fc, scFv-GFP binding, at 10 µM, stronger effect = lower value
[13] = inhibitors of fungal efflux pumps CDR1, CDR2, MDR1, pilot screen, validation compound set, multiplex, phenotypic (AID 588506;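 active = efflux inhibition above 0.42, the validation set average plus 4 SD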;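 also: Nile Red retained in cells so higher fluorescence means more efflux inhibition; 0 = negative control wells and 1 = enniatin B 25 µM full block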); conditions: S. cerevisiae pump-expressing triplex, Nile Red efflux flow cytometry; at 10 µM; stronger effect = higher value; the pumps come from Candida albicans
[14] = biological target: ATP-binding cassette sub-family B member 6 (Homo sapiens) (UniProt Q9NP58); assay: ABCB6 transporter inhibitors, pilot screen, K562-ABCB6 cells, flow cytometry, validation set (AID 588550;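 active = inhibition above the screen-wide mean plus 3 SD, about 51%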;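 also: 0% = DMSO wells and 100% = benzethonium chloride 70 µM positive control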); conditions: K562-ABCB6 porphyrin accumulation, 1 h, at 10 µM, stronger effect = higher value
[15] = promoters of myeloid differentiation in arrested cells, primary screen, cell-based, GFP/MAC1 double positive, flow cytometry, validation set (AID 588685;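 active = differentiation response of at least 50%, scaled between solvent and reference control, from cells with both markers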;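 also: compound exposure lasts four days before antibody staining and flow analysis; 0% = DMSO wells and 100% = 5 µM fulvestrant positive control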); conditions: ER-HoxA9 marrow cells, stronger effect = higher value, normalized: vehicle 0, fulvestrant 100
[16] = biological target: Beta-2 adrenergic receptor (Homo sapiens) (UniProt P07550); assay: beta2AR agonists driving receptor internalization, pilot screen, cell-based, FAP fluorogen, flow cytometry, validation set (AID 504459;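 active = percent response above 42, roughly 3 SD of non-fluorescent test compounds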;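 also: agonist-driven loss of surface beta2AR via internalization measured by FAP dye flow cytometry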); conditions: Am2.2-beta2AR cells, FAP surface receptor flow cytometry; at 10 µM; stronger effect = higher value
Chain of Beta-2 adrenergic receptor (Homo sapiens) (P07550 whole entry, looked up): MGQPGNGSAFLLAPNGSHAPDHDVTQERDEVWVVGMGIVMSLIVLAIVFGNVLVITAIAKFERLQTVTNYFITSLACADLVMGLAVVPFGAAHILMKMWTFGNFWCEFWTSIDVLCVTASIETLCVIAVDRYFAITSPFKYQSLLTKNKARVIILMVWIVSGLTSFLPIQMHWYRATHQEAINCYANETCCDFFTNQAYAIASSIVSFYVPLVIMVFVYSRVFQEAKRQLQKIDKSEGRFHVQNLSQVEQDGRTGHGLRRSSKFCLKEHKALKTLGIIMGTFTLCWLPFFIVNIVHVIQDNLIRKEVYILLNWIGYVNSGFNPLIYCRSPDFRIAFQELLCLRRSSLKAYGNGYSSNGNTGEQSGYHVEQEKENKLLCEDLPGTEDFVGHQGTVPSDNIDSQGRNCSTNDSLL

Chain of ATP-binding cassette sub-family B member 6 (Homo sapiens) (Q9NP58 whole entry, looked up): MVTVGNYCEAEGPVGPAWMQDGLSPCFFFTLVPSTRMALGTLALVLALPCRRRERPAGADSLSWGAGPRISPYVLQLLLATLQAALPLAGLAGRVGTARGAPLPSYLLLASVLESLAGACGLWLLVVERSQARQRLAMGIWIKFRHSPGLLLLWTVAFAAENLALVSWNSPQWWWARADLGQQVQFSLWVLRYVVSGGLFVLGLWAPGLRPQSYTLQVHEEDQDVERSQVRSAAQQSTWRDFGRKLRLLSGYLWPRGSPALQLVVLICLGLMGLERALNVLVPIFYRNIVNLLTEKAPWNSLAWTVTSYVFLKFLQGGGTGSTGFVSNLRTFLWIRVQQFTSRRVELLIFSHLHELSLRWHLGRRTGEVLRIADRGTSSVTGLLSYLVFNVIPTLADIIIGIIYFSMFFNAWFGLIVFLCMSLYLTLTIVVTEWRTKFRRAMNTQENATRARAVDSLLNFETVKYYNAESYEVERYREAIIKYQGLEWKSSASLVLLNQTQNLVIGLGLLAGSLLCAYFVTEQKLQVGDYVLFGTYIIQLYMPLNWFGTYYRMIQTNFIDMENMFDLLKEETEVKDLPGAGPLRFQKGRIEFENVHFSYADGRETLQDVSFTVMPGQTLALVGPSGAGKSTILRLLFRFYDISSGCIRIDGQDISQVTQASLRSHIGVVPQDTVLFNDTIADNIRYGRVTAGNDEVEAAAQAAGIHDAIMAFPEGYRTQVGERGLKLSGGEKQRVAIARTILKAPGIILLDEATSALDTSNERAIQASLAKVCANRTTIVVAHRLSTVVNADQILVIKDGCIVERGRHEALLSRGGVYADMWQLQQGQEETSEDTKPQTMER
Chain of AP-2 complex subunit beta (Homo sapiens) (P63010 whole entry, looked up, the tested form may be a part, one chain of several): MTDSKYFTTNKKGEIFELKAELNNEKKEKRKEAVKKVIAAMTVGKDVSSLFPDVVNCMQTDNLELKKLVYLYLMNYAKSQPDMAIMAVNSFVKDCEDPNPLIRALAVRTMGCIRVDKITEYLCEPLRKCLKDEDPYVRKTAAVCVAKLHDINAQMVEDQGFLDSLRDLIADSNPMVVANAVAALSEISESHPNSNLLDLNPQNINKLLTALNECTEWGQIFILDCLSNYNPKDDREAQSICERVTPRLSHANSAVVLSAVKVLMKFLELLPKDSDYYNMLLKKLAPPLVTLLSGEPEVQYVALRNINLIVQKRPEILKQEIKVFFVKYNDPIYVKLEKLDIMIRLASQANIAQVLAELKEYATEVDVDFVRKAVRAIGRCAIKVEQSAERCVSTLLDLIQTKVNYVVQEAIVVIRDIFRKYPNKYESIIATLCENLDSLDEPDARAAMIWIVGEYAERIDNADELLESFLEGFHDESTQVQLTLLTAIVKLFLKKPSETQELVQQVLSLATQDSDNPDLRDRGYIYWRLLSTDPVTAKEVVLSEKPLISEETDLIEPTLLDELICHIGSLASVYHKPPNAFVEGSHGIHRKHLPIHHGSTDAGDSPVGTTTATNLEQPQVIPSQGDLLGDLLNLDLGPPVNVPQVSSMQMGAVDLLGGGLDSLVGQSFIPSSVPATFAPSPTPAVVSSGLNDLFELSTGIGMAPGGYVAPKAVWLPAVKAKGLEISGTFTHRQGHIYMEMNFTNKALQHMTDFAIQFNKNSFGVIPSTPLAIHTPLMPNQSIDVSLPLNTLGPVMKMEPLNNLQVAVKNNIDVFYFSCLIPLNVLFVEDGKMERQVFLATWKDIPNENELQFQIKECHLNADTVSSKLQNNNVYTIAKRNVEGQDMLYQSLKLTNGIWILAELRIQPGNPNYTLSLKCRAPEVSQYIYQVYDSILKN
Chain of Beta-adrenergic receptor kinase 1 (Homo sapiens) (P25098 whole entry, looked up): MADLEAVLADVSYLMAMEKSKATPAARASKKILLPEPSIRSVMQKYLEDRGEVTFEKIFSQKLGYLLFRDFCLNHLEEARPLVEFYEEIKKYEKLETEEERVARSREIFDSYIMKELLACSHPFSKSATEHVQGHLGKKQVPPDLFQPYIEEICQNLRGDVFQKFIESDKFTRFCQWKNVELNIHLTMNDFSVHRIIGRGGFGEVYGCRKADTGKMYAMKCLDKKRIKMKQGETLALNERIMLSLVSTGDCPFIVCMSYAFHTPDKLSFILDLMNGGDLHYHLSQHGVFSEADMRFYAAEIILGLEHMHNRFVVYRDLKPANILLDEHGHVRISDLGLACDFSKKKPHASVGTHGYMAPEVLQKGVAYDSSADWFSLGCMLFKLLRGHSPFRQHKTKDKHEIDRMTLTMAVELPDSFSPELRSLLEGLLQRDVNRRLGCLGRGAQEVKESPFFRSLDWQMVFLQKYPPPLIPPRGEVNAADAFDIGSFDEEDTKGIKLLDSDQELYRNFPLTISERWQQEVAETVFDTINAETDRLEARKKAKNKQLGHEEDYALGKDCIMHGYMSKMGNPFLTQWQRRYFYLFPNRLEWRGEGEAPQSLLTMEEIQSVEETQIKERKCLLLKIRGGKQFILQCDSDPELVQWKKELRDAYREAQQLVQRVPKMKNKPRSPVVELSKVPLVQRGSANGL
Chain of Integrin beta-1 (Homo sapiens) + Integrin alpha-4 (Homo sapiens) (P05556 whole entry, looked up): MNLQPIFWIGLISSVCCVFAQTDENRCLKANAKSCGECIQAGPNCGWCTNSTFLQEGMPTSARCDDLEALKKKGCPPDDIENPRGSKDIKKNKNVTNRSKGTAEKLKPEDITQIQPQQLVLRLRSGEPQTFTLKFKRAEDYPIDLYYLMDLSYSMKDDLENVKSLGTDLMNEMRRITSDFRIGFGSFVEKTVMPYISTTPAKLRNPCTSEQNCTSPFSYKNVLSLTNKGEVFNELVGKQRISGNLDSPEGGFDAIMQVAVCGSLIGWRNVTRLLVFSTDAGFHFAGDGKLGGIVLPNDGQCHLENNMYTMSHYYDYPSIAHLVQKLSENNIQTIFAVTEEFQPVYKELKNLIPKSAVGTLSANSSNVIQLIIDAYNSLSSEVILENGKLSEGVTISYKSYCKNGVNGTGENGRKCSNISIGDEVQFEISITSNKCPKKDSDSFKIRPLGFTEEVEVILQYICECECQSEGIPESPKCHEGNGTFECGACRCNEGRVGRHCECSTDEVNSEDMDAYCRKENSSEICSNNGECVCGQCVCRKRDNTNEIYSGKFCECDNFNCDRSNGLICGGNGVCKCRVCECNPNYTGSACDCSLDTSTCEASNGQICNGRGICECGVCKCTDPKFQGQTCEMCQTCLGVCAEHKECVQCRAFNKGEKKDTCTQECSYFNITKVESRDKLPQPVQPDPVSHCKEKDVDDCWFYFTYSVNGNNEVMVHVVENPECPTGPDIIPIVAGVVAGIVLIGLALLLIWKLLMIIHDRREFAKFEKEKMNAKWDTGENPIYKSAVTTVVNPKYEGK
Chain of Integrin beta-1 (Homo sapiens) + Integrin alpha-4 (Homo sapiens) (P13612 whole entry, looked up): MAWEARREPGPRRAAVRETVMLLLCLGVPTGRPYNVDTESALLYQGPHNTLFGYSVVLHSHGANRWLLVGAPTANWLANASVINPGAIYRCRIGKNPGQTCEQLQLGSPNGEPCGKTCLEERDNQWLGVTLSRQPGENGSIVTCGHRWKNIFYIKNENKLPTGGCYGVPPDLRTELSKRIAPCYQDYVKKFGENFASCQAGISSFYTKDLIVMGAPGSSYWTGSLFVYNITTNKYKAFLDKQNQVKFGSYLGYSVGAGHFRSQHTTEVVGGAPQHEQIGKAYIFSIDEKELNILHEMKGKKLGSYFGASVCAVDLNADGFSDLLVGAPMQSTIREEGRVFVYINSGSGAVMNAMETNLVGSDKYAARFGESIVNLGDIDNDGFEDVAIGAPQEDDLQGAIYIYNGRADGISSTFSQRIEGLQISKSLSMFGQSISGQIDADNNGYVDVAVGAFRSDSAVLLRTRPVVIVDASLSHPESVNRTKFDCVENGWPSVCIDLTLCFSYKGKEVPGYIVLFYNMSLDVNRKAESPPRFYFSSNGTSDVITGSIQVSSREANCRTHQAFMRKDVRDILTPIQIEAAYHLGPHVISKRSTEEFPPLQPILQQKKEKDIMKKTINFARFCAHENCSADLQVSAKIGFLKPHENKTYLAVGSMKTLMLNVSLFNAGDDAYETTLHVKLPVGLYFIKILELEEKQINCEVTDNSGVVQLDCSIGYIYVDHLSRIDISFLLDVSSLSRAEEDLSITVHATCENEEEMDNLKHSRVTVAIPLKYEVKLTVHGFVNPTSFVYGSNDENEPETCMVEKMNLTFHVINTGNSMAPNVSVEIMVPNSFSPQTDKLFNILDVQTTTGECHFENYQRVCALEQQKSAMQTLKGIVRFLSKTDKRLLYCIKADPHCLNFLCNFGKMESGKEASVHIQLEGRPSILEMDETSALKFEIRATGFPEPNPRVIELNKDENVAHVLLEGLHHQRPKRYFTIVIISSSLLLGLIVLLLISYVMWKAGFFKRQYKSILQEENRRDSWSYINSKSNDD

Row | SMILES | percent of DMSO control GFP [1] | GFP response vs DMSO [2] | percent response of DMSO control [3] | GFP response vs DMSO [4] | GFP response, % of DMSO [5] | double positive events [6] [%] | vesicle binding response [6] | inhibition [7] | superoxide response (% of plate) [8] | aptamer binding inhibition [9] | inhibition [10] | response [11] | binding (% of control) [12] | efflux inhibition (fraction of control) [13] | inhibition [14] | differentiation response [15] | response [16]
1 | O=C1OCCN1/N=C/c1ccc([N+](=O)[O-])o1 | 103% (inactive) | 103% (inactive) | 109% (inactive) | 111% (inactive) | 102% (inactive) | 48.6 | 157% (inactive) | 3.49% (inactive) | 124% (inactive) | -2% (inactive) | 3.09% (inactive) | 8.6% (inactive) | 104% (inactive) | 0.06 (inactive) | 4% (inactive) | -16.4% (inactive) | 
2 | CC(=O)c1c(N)nc2n(c1=O)CCCCC2 | 103% (inactive) | 102% (inactive) | 108% (inactive) | 93.3% (inactive) | 102% (inactive) | 55.2 | 201% (inactive) | 14.7% (inactive) | 94.2% (inactive) | 4% (inactive) | 2.65% (inactive) | 0.91% (inactive) | 98.7% (inactive) | -0.09 (inactive) | 10% (inactive) | 9.49% (inactive) | 
3 | CC[n+]1c(C)sc2cc(C)ccc21 | 96.4% (inactive) | 103% (inactive) | 87.1% (inactive) | 116% (inactive) | 95.4% (inactive) | 50 | 138% (inactive) | -11.4% (inactive) | 106% (inactive) | 6% (inactive) | -14% (inactive) | -1.58% (inactive) | 102% (inactive) | 0.44 (active) | 15% (inactive) | -13.1% (inactive) | 
4 | O=c1c(-c2ccc3c(c2)OCCO3)coc2cc(OC3OC(CO)C(O)C(O)C3O)ccc12 (stereo unspecified) | 103% (inactive) | 101% (inactive) | 106% (inactive) | 90.3% (inactive) | 103% (inactive) | 63.1 | 127% (inactive) | 1.62% (inactive) | 93.4% (inactive) | 6% (inactive) | -2.44% (inactive) | -2.72% (inactive) | 102% (inactive) | -0.28 (inactive) | 8% (inactive) | -14.7% (inactive) | 
5 | CCOC(=O)c1cccc(C(=O)OCC)n1 | 102% (inactive) | 98.3% (inactive) | 100% (inactive) | 84.1% (inactive) | 95.7% (inactive) | 62.1 | 28.3% (inactive) | -2.53% (inactive) |  | 0% (inactive) | 5.21% (inactive) | -1.45% (inactive) | 103% (inactive) | 0.68 (active) | 5% (inactive) | 29.6% (inactive) | -0.16% (inactive)
6 | C[C@]12CC[C@@H]3c4cc(O)c(O)cc4CC[C@H]3[C@@H]1CC[C@@H]2O | 98.8% (inactive) | 98.3% (inactive) | 95.4% (inactive) | 81.5% (inactive) | 90% (inactive) | 65.9 | 236% (inactive) | 16.1% (inactive) |  | 3% (inactive) | 2.25% (inactive) | -0.25% (inactive) | 96.1% (inactive) | 0.49 (active) | 5% (inactive) | 8.06% (inactive) | 0.11% (inactive)
